Laboratory results reported in the supplement of paper PMC12297408.
Counter-ions that a name gives are not always drawn. Hit rate of the full screen: of about 1,300 compounds, about 40 (3%) showed activity. For the sample, actives were picked, then their nearest neighbours and some compounds at random. Unmarked numbers belong to inactive results.

System: Plasmodium falciparum NF54/iGP1_RE9H ulg8 stage V gametocytes
Test: gametocyte viability (luciferase signal relative to DMSO control) (% of DMSO control); higher = less gametocytocidal activity, active = 50 or less
Conditions: exposure time: 72 h
Method in brief: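 Gametocyte viability is reported relative to the average of DMSO vehicle wells on the same plate. The assay used day-12 stage V NF54/iGP1_RE9Hulg8 gametocytes at ~2.5% gametocytemia and 3% hematocrit, in 0.5% Albumax II medium, added to 96-well plates of compounds spotted in nanolitre volumes for final 10 µM or 1 µM, one well each. After 72 h at 37 °C, 90 µl was mixed with 10 µl D-luciferin (30 mg/ml), and luminescence was recorded with an IVIS Lumina II.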

SMILES	gametocyte viability (concentration: 1 µM)	gametocyte viability (concentration: 10 µM)
COc1cc2nc(N3CCN(C(=O)C4CCCO4)CC3)nc(N)c2cc1OC (configuration not stated) [Terazosin hydrochloride]	96.5	92.6
CC[C@@H]1C(=O)OC[C@@H]1Cc1cncn1C [Pilocarpine nitrate]	98.2	98
CC1c2cccc(O)c2C(O)=C2C(=O)C3(O)C(O)=C(C(N)=O)C(=O)C(N(C)C)C3C(O)C21 (configuration not stated) [Doxycycline hydrochloride]	94.5	92.2
COc1ccc(/C=C/C(=O)Nc2ccccc2C(=O)O)cc1OC [Tranilast]	68.5	40.9 (active)
CN(C)CCOC(C)(c1ccccc1)c1ccccn1 (configuration not stated) [Doxylamine succinate]	87.8	87.7
CCSc1ccc2c(c1)N(CCCN1CCN(C)CC1)c1ccccc1S2 [Thiethylperazine dimalate]	83.3	32.4 (active)
CCOC(=O)NNc1nncc2ccccc12 [Todralazine hydrochloride]	86.1	76.5
COC1=CC(=O)C[C@@H](C)[C@]12Oc1c(Cl)c(OC)cc(OC)c1C2=O [Griseofulvin]	89.3	84.6
Cc1cc(C(=O)NNCc2ccccc2)no1 [Isocarboxazid]	98.7	85
CN(C)CCCN1c2ccccc2Sc2ccc(C(F)(F)F)cc21 [Triflupromazine hydrochloride]	83.7	81.5
Cn1c(=O)c2c(ncn2CC2OCCO2)n(C)c1=O [Doxofylline]	86.6	86.7
CCCNC(C)C(=O)Nc1c(C)csc1C(=O)OC (configuration not stated) [Articaine hydrochloride]	81.9	83
CCOC(=O)[C@H](CCc1ccccc1)N[C@@H](C)C(=O)N1CCC[C@H]1C(=O)O [Enalapril maleate]	81.9	86.7
CCCCC(O)c1ccccc1 (configuration not stated) [Fenipentol]	82	82.9
CC=C(C)C(=O)OC1C(OC(C)=O)C2(CO)C(O)CC3(C)C(=CCC4C5(C)CCC(OC6OC(C(=O)O)C(OC7OC(CO)C(O)C(O)C7O)C(O)C6OC6OC(CO)C(O)C(O)C6O)C(C)(CO)C5CCC43C)C2CC1(C)C (stereo not drawn) [Beta-Escin]	90.1	93.2
NC[C@@H]1O[C@H](O[C@H]2[C@@H](O)[C@H](O[C@@H]3[C@@H](O)[C@H](N)C[C@H](N)[C@H]3O[C@H]3O[C@H](CN)[C@@H](O)[C@H](O)[C@H]3N)O[C@@H]2CO)[C@H](N)[C@@H](O)[C@@H]1O [Neomycin sulfate]	81.7	84.7
O=C1C(=O)c2ccccc2C(O)=C1C1CCC(c2ccc(Cl)cc2)CC1 (configuration not stated) [Atovaquone]	91.4	99.6
CCOC(=O)C1=C(C)NC(C)=C(C(=O)OCC)C1c1ccccc1/C=C/C(=O)OC(C)(C)C [Lacidipine]	97.1	96.5
CCC(=O)OCC(=O)[C@@]1(OC(=O)CC)[C@H](C)C[C@H]2[C@H]3[C@H]([C@@H](O)C[C@@]21C)[C@@]1(C)C=CC(=O)C=C1C[C@H]3Cl [Alclometasone dipropionate]	83.6	78.3

SMILES	gametocyte viability (concentration: 1 µM)	gametocyte viability (concentration: 10 µM)
COC(=O)C1=C(C)NC(C)=C(C(=O)OC)C1c1ccccc1[N+](=O)[O-] [Nifedipine]	91.8	80.7
N=C(N)NCc1cccc(I)c1 [Iobenguane sulfate]	99.3	100
C[C@]12CC[C@@H]3c4ccc(O)cc4CC[C@H]3[C@@H]1CC[C@@H]2O [Estradiol-17 beta]	69.7	41.9 (active)
CN1CCC(=C2c3ccccc3CCc3cccnc32)CC1 [Azatadine maleate]	79.7	80.8
CCCCC(=O)N(Cc1ccc(-c2ccccc2-c2nnn[nH]2)cc1)[C@H](C(=O)O)C(C)C [Valsartan]	81.5	81
C#C[C@]1(O)CC[C@H]2[C@@H]3CCC4=CCCC[C@@H]4[C@H]3CC[C@@]21C [Lynestrenol]	86	89.2
COc1cc2nc(N3CCN(C(=O)c4ccco4)CC3)nc(N)c2cc1OC [Prazosin hydrochloride]	90.8	42.9 (active)
CN(C)[C@@H]1C(=O)C(C(=O)NCNCCCC[C@H](N)C(=O)O)=C(O)[C@@]2(O)C(=O)C3=C(O)c4c(O)cccc4[C@@](C)(O)[C@H]3C[C@@H]12 [Lymecycline]	88.7	84.6
CC(C(O)c1ccc(O)cc1)N1CCC(Cc2ccccc2)CC1 (configuration not stated) [Ifenprodil tartrate]	81.9	79.7
CN(C)CCOC1=Cc2ccccc2Sc2ccc(Cl)cc21 [Zotepine]	91.1	86
CC(N)CCCC(C)(C)O (configuration not stated) [Heptaminol hydrochloride]	82.3	84.6
Cc1ncc(C[n+]2csc(CCO)c2C)c(N)n1 [Thiamine hydrochloride]	94	89.4
O=C(O)CN(CCN(CC(=O)O)CC(=O)O)CCN(CC(=O)O)CC(=O)O [Pentetic acid]	101	101
Cc1cc(C2CCCCC2)n(O)c(=O)c1 [Ciclopirox ethanolamine]	85.5	86.8
CCOC(=O)c1ccc(OC(=O)CCCCCNC(=N)N)cc1 [Gabexate mesilate]	88.8	92
CC(C)NCC(O)c1ccc(O)c(O)c1 (single isomer, unassigned; (+)) [(+)-Isoproterenol (+)-bitartrate salt]	100	97.8
NC(=O)c1ccc[n+]([C@@H]2O[C@H](COP(=O)([O-])OP(=O)(O)OC[C@H]3O[C@@H](n4cnc5c(N)ncnc54)[C@H](O)[C@@H]3O)[C@@H](O)[C@H]2O)c1 [Nadide]	85.3	79.3
N#CC(c1ccc(Cl)cc1)c1c(Cl)cc(-n2ncc(=O)[nH]c2=O)cc1Cl (configuration not stated) [Diclazuril]	92.9	91.4
CC1(C)O[C@@H]2C[C@H]3[C@@H]4C[C@H](F)C5=CC(=O)C=C[C@]5(C)[C@@]4(F)[C@@H](O)C[C@]3(C)[C@]2(C(=O)CO)O1 [Fluocinolone acetonide]	83.3	83.3

SMILES	gametocyte viability (concentration: 1 µM)	gametocyte viability (concentration: 10 µM)
CCN(CC)CCCC(C)Nc1c2ccc(Cl)cc2nc2ccc(OC)cc12 (stereo not drawn) [Quinacrine dihydrochloride dihydrate]	113	44.5 (active)
CCCc1nc(C)c2c(=O)nc(-c3cc(S(=O)(=O)N4CCN(CC)CC4)ccc3OCC)[nH]n12 [Vardenafil]	70.1	43.9 (active)
OC(Cn1cncn1)(Cn1cncn1)c1ccc(F)cc1F [Fluconazole]	83.4	86.9
CCN(CCCc1ccccc1)CCCc1ccccc1 [Alverine citrate salt]	82.3	82
CCCCC(CC)CNC(=N)NC(=N)NCCCCCCNC(=N)NC(=N)NCC(CC)CCCC (configuration not stated) [Alexidine dihydrochloride]	36.2 (active)	0.515 (active)
COc1cc(N)c(Cl)cc1C(=O)NC1CCN(CCCOc2ccc(F)cc2)CC1OC (configuration not stated) [Cisapride]	95.9	96.7
O=C1CN(/N=C/c2ccc([N+](=O)[O-])o2)C(=O)N1 [Nitrofurantoin]	83.4	82.5
O=C1c2cccc3c2[C@H](CCC3)CN1[C@@H]1CN2CCC1CC2 [Palonosetron hydrochloride]	85.5	81.6
CN(C)CCc1c[nH]c2ccc(C[C@H]3COC(=O)N3)cc12 [Zolmitriptan]	83.8	81.7
CC[N+](CC)(CC)CCC(O)(c1ccccc1)C1CCCCC1 (configuration not stated) [Tridihexethyl chloride]	95.7	100
CC(C)(C)CC(C)(C)c1ccc(OCCOCC[N+](C)(C)Cc2ccccc2)cc1 [Benzethonium chloride]	82.1	9.32 (active)
O=C1c2cccc(O)c2C(=O)c2c(O)cccc21 [1,8-Dihydroxyanthraquinone]	82.8	85.1
CC(=O)O[C@H]1C[C@@H]2CC[C@@H]3[C@H](CC[C@@]4(C)[C@H]3C[C@H]([N+]3(C)CCCCC3)[C@@H]4OC(C)=O)[C@@]2(C)C[C@@H]1N1CCCCC1 [Vecuronium bromide]	85.2	93.1
C[C@H](CCC(=O)O)[C@H]1CC[C@H]2[C@@H]3C(=O)C[C@@H]4CC(=O)CC[C@]4(C)[C@H]3CC(=O)[C@]12C [Dehydrocholic acid]	95.4	93.6
CN1CCN(CC(=O)N2c3ccccc3C(=O)Nc3cccnc32)CC1 [Pirenzepine dihydrochloride]	86.5	83.3
CCCCCCNC(=O)n1cc(F)c(=O)[nH]c1=O [Carmofur]	80.2	76.4
CC(=O)Nc1c(I)c(C(=O)N[C@H]2C(O)O[C@H](CO)[C@@H](O)[C@@H]2O)c(I)c(N(C)C(C)=O)c1I (some centres not stated) [Metrizamide]	84.7	88.9
CC(=O)N(O)CCCCCNC(=O)CCC(=O)N(O)CCCCCNC(=O)CCC(=O)N(O)CCCCCN [Deferoxamine mesylate]	90.6	82.7
